Bioassay records from PubChem BioAssay.
Shown are actives, neighbours in structure and some others; about 5.4% of the full set was active somewhere.
PHOSPHO1 block: inhibitors of human PHOSPHO1 phosphatase; recombinant PHOSPHO1, absorbance phosphatase assay; actives 1.1% (n = 290,000); inhibition, % at 13.3 µM; Q8TCT1; AID 1565; in the data active = inhibition above about 60%
Target sequence (Q8TCT1 whole entry, looked up): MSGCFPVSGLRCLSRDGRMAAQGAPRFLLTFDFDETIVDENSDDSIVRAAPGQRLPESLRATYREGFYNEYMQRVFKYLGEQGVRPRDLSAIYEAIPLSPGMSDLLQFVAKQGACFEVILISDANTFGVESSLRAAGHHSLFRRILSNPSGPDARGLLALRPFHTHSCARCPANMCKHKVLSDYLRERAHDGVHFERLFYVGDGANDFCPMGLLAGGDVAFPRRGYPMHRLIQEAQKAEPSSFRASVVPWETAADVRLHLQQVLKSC
aDG glyco up: alpha-DG glycosylation activation; Pro5-aDG cells, alpha-DG glycosylation AlphaScreen (IIH6); 0% Pro5, 100% B10-LARGE cell signal; activation, % at 10 µM; actives 0.22% (n = 360,000); AID 624168;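 active = activation of at least 8% versus controls, or a plate z-score of at least 8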;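 also: Pro5 are CHO cells carrying HIG-tagged alpha-DG that lacks glycosylation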
APOBEC3A inh: inhibitors of human APOBEC3A DNA deaminase; inhibition, % at 20 µM; P31941; actives 0.41% (n = 330,000); AID 493011; recombinant A3A, FAM/TAMRA ssDNA deamination fluorescence;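 active = at least 40% inhibition at 20 µM here, with at most 30% in a related deaminase screen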;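 also: plate controls were A3A with DMSO for no effect and wells lacking A3A enzyme for full effect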
ALR inh: inhibitors of human sulfhydryl oxidase ALR; purified ALR, DTT oxidation, H2O2 HRP-luminol luminescence; inhibition, % (test concentration not listed); actives 3.8% (n = 290,000);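 active = mean replicate inhibition above about 79%, with every replicate also reaching it, limit read from the data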
APOBEC3G inh: inhibitors of human APOBEC3G DNA deaminase; AID 493012; actives 0.28% (n = 330,000); recombinant A3G, ssDNA deamination FAM/TAMRA fluorescence; inhibition, % at 20 µM;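 active = inhibition of at least 40% at 20 µM, with no more than 30% in the related APOBEC3A deaminase screen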;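 also: plate controls were DMSO wells with A3G for no effect and wells lacking A3G enzyme for full effect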
rCAG binder: binds r(CAG) RNA repeats. r(CAG) RNA repeat, TO-PRO-1 dye displacement fluorescence. inhibition, % at 3 µM. actives 1.3% (n = 370,000);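 active = inhibition above the plate cutoff, the mean of all test compounds on that plate plus 3 SD, cut at about 35% in these data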;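 also: 0% = DMSO alone and 100% = 100 µM mitoxantrone as full dye displacement; higher means more dye released from RNA so lower well fluorescence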
* hit, by the source's call.

What do the screens show for `O=c1c(-c2ccc(O)cc2)coc2cc(O)cc(O)c12`?
PHOSPHO1 block: -1; aDG glyco up: 0; APOBEC3A inh: -1; ALR inh: 57; APOBEC3G inh: 3; rCAG binder: -1

What do the screens show for `Cc1ccc(NC2CCCN(C(=O)c3cn4cccc(C)c4n3)C2)cc1C` (centres undefined)?
PHOSPHO1 block: 3; aDG glyco up: 0; APOBEC3A inh: -3; ALR inh: 99*; APOBEC3G inh: -7; rCAG binder: -7

Results for CC(C)(C)C(=O)OC12CCCN(C1)/C(=C/c1ccncc1)C2 (centres undefined) ?
rCAG binder: -1

Results for COC(=O)[C@]12C[C@H](CC(=O)NCC34CC5CC(CC(C5)C3)C4)C(=O)N(CCc3ccc(OC)c(OC)c3)C1=C[C@H](C(C)(C)C)O[C@@H]2C ?
rCAG binder: 9

What do the screens show for `FC(F)(F)c1ccccc1Cc1c(-c2cccc(Br)c2)nc2ccc(Br)cn12`?
aDG glyco up: 0; rCAG binder: 19

What do the screens show for `O=C(CSC1=NCCS1)Nc1cccc(F)c1`?
PHOSPHO1 block: 41; aDG glyco up: 0; APOBEC3A inh: -3; ALR inh: 99*; APOBEC3G inh: -6; rCAG binder: -3

What do the screens show for `CN(C)S(=O)(=O)c1cccc(C(=O)Nc2cc(S(=O)(=O)N3CCOCC3)ccc2N2CCCC2)c1`?
aDG glyco up: 0; rCAG binder: 9

Results for Cc1csc(NC(=O)CSc2nc3ccccc3c(=O)[nH]2)n1 ?
PHOSPHO1 block: -16; aDG glyco up: 0; APOBEC3A inh: -1; ALR inh: 99*; APOBEC3G inh: 0; rCAG binder: 2

Results for N#CCCn1cc(/C=C2\NC(=S)N(c3ccccc3)C2=O)c(-c2ccc(-c3ccccc3)cc2)n1 ?
PHOSPHO1 block: -10; aDG glyco up: 2; APOBEC3A inh: 2; ALR inh: 1; APOBEC3G inh: 1; rCAG binder: 15

How did O=C(NC(=S)Nc1cccc2ncccc12)c1ccco1 do in these assays?
PHOSPHO1 block: -68; aDG glyco up: 0; APOBEC3A inh: -3; ALR inh: -27; APOBEC3G inh: 10; rCAG binder: -1

Results for COc1ccc(C(C)(NC(C)=O)c2nc(-c3ccc(F)c(Cl)c3)cs2)cc1 (centres undefined) ?
aDG glyco up: 0; rCAG binder: 4

How did COC(=O)C1=C(C)N(Cc2cccc(C(F)(F)F)c2)C(=NCc2cc(OC)c(OC)c(OC)c2)NC1c1cccc(Cl)c1 (centres undefined) do in these assays?
rCAG binder: 3

What do the screens show for `COCCNc1nc(=S)[nH]c2cc(OC)c(OC)cc12`?
PHOSPHO1 block: 68*; aDG glyco up: 0; APOBEC3A inh: -4; ALR inh: -1; APOBEC3G inh: -4; rCAG binder: 2

How did COC(=O)c1cc2c(c3c4cc(OC)ccc4n(S(=O)(=O)c4ccccc4)c13)C(=O)N(C)C2 do in these assays?
rCAG binder: 12

How did Oc1ccc(/C=C/c2cnccn2)cc1 do in these assays?
PHOSPHO1 block: 12; aDG glyco up: 0; APOBEC3A inh: 0; ALR inh: 83*; APOBEC3G inh: -2; rCAG binder: 1

Results for CCN1/C(=C\C(=S)Nc2ccccc2)Sc2ccccc21 ?
PHOSPHO1 block: 17; aDG glyco up: 0; APOBEC3A inh: 2; APOBEC3G inh: -5; rCAG binder: 12

What do the screens show for `COc1ccc(NC(=O)CSc2nc(=O)n(CCN3CCOCC3)c3c2CCC3)cc1`?
aDG glyco up: 0; APOBEC3A inh: 1; ALR inh: 98*; APOBEC3G inh: -7; rCAG binder: -5

How did Cc1sc2c(c1C)C(=O)NC(c1cccc(O)c1)N2 (centres undefined) do in these assays?
PHOSPHO1 block: 100*; APOBEC3A inh: 1; APOBEC3G inh: 25

Results for C[C@H](O)[C@@H]1CN2CCc3c([nH]c4cccc(-c5ccc6c(c5)OCO6)c34)[C@@H]2C[C@@H]1N(C)C(=O)c1ccco1 ?
rCAG binder: 8

How did CCn1c(SCc2ccc(Cl)c(Cl)c2)nnc1C(C)NC(=O)c1ccc(OC)cc1 (centres undefined) do in these assays?
PHOSPHO1 block: -17; aDG glyco up: 0; APOBEC3A inh: -1; ALR inh: 0; APOBEC3G inh: -4; rCAG binder: -3

What do the screens show for `O=C(NCc1ccccc1)[C@H]1CCCN1C(=O)[C@H]1CCCN1C(=O)N1CCCCC1`?
rCAG binder: 2
